Experimental data: PubChem BioAssay AID1159580 (chemical genetic matrix, 2015)
Among all 5,500 compounds or so, about 2,000 (36%) were called active. About 18% were inconclusive and are not listed. Rule as the data show it: active = normalized growth mostly below about 0.91 (no sharp cut-off); inconclusive = no clear call, values can overlap the other calls; inactive = mostly above about 0.92. Some of the results follow.

Assay: chemical genetic growth profiling, strain panel (AID 1159580);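 also: tested at 20 µM; growth read once vehicle control cultures reached saturation at 30 °C; 1 = growth at the plate median or of vehicle wells; lower values mean less growth of the strain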
Conditions: growth OD

Measured: normalized growth

COS(C)(=O)=O
inactive: S. cerevisiae deletion strains, locus YJR075W, strain HOC1, active compounds read low 1.01 | S. cerevisiae deletion strains, locus YKL009W, strain mrt4, active compounds read low 1.03 | S. cerevisiae deletion strains, locus YKL068W, active compounds read low 1.01 | S. cerevisiae deletion strains, locus YKL085W, strain MDH1 (second series), active compounds read low 1.02 | S. cerevisiae deletion strains, locus YKL085W, strain MDH1, active compounds read low 1.02 | S. cerevisiae deletion strains, locus YKL160W, strain elf1, active compounds read low 1 | S. cerevisiae deletion strains, locus YKL190W, strain CNB1, active compounds read low 1 | S. cerevisiae deletion strains, locus YKR001C, strain vps1, active compounds read low 1.01 | S. cerevisiae deletion strains, locus YKR026C, strain gcn3, active compounds read low 0.996 | S. cerevisiae deletion strains, locus YKR091W, strain srl3, active compounds read low 0.993 | S. cerevisiae deletion strains, locus YLL001W, strain dnm1, active compounds read low 0.996 | S. cerevisiae deletion strains, locus YLL026W, active compounds read low 0.996 | S. cerevisiae deletion strains, locus YLL041C, strain sdh2, active compounds read low 1 | S. cerevisiae deletion strains, locus YLR027C, strain aat2, active compounds read low 0.97 | S. cerevisiae deletion strains, locus YLR039C, strain RIC1, active compounds read low 1.07 | S. cerevisiae deletion strains, locus YLR058C, strain SHM2, active compounds read low 1.01 | S. cerevisiae deletion strains, locus YLR102C, strain apc9, active compounds read low 1.01 | S. cerevisiae deletion strains, locus YLR113W, strain HOG1, active compounds read low 0.983 | S. cerevisiae deletion strains, locus YLR221C, strain rsa3, active compounds read low 0.961 | S. cerevisiae deletion strains, locus YLR258W, strain gsy2, active compounds read low 1.03 | S. cerevisiae deletion strains, locus YLR262C, strain YPT6 (second series), active compounds read low 0.997 | S. cerevisiae deletion strains, locus YLR262C, strain YPT6, active compounds read low 1.06 | S. cerevisiae deletion strains, locus YLR268W, strain sec22, active compounds read low 0.973 | S. cerevisiae deletion strains, locus YLR320W, strain mms22, active compounds read low 0.954 | S. cerevisiae deletion strains, locus YLR330W, strain CHS5, active compounds read low 1.01 | S. cerevisiae deletion strains, locus YLR342W, strain FKS1 (second series), active compounds read low 1.08 | S. cerevisiae deletion strains, locus YLR342W, strain FKS1, active compounds read low 0.992 | S. cerevisiae deletion strains, locus YLR357W, strain rsc2, active compounds read low 0.935 | S. cerevisiae deletion strains, locus YLR370C, strain arc18, active compounds read low 1 | S. cerevisiae deletion strains, locus YLR371W, strain rom2, active compounds read low 1.02 | S. cerevisiae deletion strains, locus YLR384C, strain iki3, active compounds read low 0.982 | S. cerevisiae deletion strains, locus YLR418C, strain cdc73, active compounds read low 0.95 | S. cerevisiae deletion strains, locus YML016C, strain PPZ1, active compounds read low 1 | S. cerevisiae deletion strains, locus YML032C, strain rad52, active compounds read low 1.03 | S. cerevisiae deletion strains, locus YML120C, strain ndi1, active compounds read low 1 | S. cerevisiae deletion strains, locus YML124C, strain tub3, active compounds read low 1.01 | S. cerevisiae deletion strains, locus YMR058W, strain fet3, active compounds read low 1.02 | S. cerevisiae deletion strains, locus YMR078C, strain ctf18, active compounds read low 1.02 | S. cerevisiae deletion strains, locus YMR125W, strain sto1, active compounds read low 0.992 | S. cerevisiae deletion strains, locus YMR129W, active compounds read low 0.997 | S. cerevisiae deletion strains, locus YMR205C, strain PFK2, active compounds read low 1 | S. cerevisiae deletion strains, locus YMR223W, strain ubp8, active compounds read low 1.05 | S. cerevisiae deletion strains, locus YMR231W, strain pep5, active compounds read low 0.985 | S. cerevisiae deletion strains, locus YMR263W, strain SAP30, active compounds read low 0.995 | S. cerevisiae deletion strains, locus YMR307W, strain GAS1, active compounds read low 1.05 | S. cerevisiae deletion strains, locus YNL067W, strain RPL9B, active compounds read low 1 | S. cerevisiae deletion strains, locus YNL071W, strain lat1, active compounds read low 1 | S. cerevisiae deletion strains, locus YNL128W, strain TEP1, active compounds read low 0.987 | S. cerevisiae deletion strains, locus YNL153C, strain GIM3, active compounds read low 0.976 | S. cerevisiae deletion strains, locus YNL183C, strain NPR1, active compounds read low 1 | S. cerevisiae deletion strains, locus YNL209W, strain ssb2, active compounds read low 1.01 | S. cerevisiae deletion strains, locus YNL233W, strain BNI4, active compounds read low 0.99 | S. cerevisiae deletion strains, locus YNL248C, strain rpa49, active compounds read low 0.998 | S. cerevisiae deletion strains, locus YNL250W, strain rad50, active compounds read low 1.02 | S. cerevisiae deletion strains, locus YNL271C, strain bni1, active compounds read low 1.02 | S. cerevisiae deletion strains, locus YNL298W, strain CLA4, active compounds read low 1.02 | S. cerevisiae deletion strains, locus YNL307C, strain MCK1, active compounds read low 1.03 | S. cerevisiae deletion strains, locus YNL322C, strain KRE1 (second series), active compounds read low 0.976 | S. cerevisiae deletion strains, locus YNL322C, strain KRE1, active compounds read low 1.01 | S. cerevisiae deletion strains, locus YNR049C, strain mso1, active compounds read low 0.995 | S. cerevisiae deletion strains, locus YNR052C, strain pop2, active compounds read low 1.03 | S. cerevisiae deletion strains, locus YOL006C, strain TOP1, active compounds read low 1.03 | S. cerevisiae deletion strains, locus YOL012C, strain htz1 0.976 | S. cerevisiae deletion strains, locus YOL147C, strain pex11, active compounds read low 1.01 | S. cerevisiae deletion strains, locus YOR001W, strain rrp6, active compounds read low 0.942 | S. cerevisiae deletion strains, locus YOR061W, strain CKA2, active compounds read low 1 | S. cerevisiae deletion strains, locus YOR069W, strain VPS5, active compounds read low 1.01 | S. cerevisiae deletion strains, locus YOR070C, strain gyp1, active compounds read low 0.989 | S. cerevisiae deletion strains, locus YOR080W, strain dia2, active compounds read low 0.986 | S. cerevisiae deletion strains, locus YOR083W, strain WHI5, active compounds read low 1.01 | S. cerevisiae deletion strains, locus YOR106W, strain vam3, active compounds read low 1.03 | S. cerevisiae deletion strains, locus YOR136W, strain idh2, active compounds read low 1.01 | S. cerevisiae deletion strains, locus YOR144C, strain elg1, active compounds read low 1 | S. cerevisiae deletion strains, locus YOR184W, strain ser1, active compounds read low 1.05 | S. cerevisiae deletion strains, locus YOR231W, strain MKK1, active compounds read low 0.987 | S. cerevisiae deletion strains, locus YOR265W, strain rbl2, active compounds read low 0.999 | S. cerevisiae deletion strains, locus YOR270C, strain vph1, active compounds read low 0.981 | S. cerevisiae deletion strains, locus YOR290C, strain snf2, active compounds read low 0.995 | S. cerevisiae deletion strains, locus YOR316C, strain cot1, active compounds read low 1.02 | S. cerevisiae deletion strains, locus YPL051W, strain arl3, active compounds read low 1.02 | S. cerevisiae deletion strains, locus YPL055C, strain LGE1, active compounds read low 0.968 | S. cerevisiae deletion strains, locus YPL078C, strain atp4, active compounds read low 1.01 | S. cerevisiae deletion strains, locus YPL106C, strain sse1, active compounds read low 0.99 | S. cerevisiae deletion strains, locus YPL240C, strain hsp82, active compounds read low 0.995 | S. cerevisiae deletion strains, locus YPL241C, strain CIN2, active compounds read low 1 | S. cerevisiae deletion strains, locus YPL256C, strain CLN2, active compounds read low 0.99 | S. cerevisiae deletion strains, locus YPR119W, strain clb2, active compounds read low 1 | S. cerevisiae deletion strains, locus YPR141C, strain kar3, active compounds read low 1.02 | S. cerevisiae deletion strains, locus YPR163C, strain tif3, active compounds read low 1 | S. cerevisiae deletion strains, locus YPR167C, strain met16, active compounds read low 1.01 | S. cerevisiae deletion strains, strain wtn01, active compounds read low 0.981 | S. cerevisiae strains, strain wild type, active compounds read low 1.01
